For three compounds, Potency results are on record in PubChem BioAssay (NCATS).

Several values for one entry are separate records, joined by “and”; a condition that tells them apart may be missing. Equal entries are not always repeated. Inconclusive results are not listed. A call without a number means that no potency is given here. Activity calls are given as the source filed them. Calls come from the whole dose curve; as a rule, active = well fitted inhibition curve with a large enough effect; inconclusive = small, poorly fitted or top-dose-only effect; inactive = no such curve, though single readings can be large or run the other way.
Potency is the fitted concentration of half-maximal effect.

The assay in a line: Primary qHTS for inhibitors of nuclear receptor binding SET domain protein 2 (NSD2) in an RCH-ACV wild type WT cells (2C) (AID 1645877). Note: nearly all actives have a fitted effect of over 70% in size. Conditions: RCH-ACV (leukaemia line) NSD2 WT (2C) viability, CellTiter-Glo, 72 h; series mostly up to 44.9 µM. Background: In qHTS, concentration-response curves come from the screen itself.
For the compound `Cc1cc(SCc2sc(-c3ccc(C(F)(F)F)c(F)c3)nc2C)ccc1OCC(=O)O`, the Potency entry is “inactive”.
Turning to `COC[C@H]1OC(=O)c2coc3c2[C@@]1(C)C1=C(C3=O)C2CCC(=O)[C@@]2(C)C[C@H]1OC(C)=O` (stereo partly drawn), the Potency was 2.59 µM (active) and 18.3 µM (active) and 7.42 µM (active).
With `CN(C)CCN(C)CCc1ccc(Cl)c(Cl)c1`, the Potency entry was “inactive”.
